About 450 (0.13%) of roughly 350,000 compounds were called active. How the calls were made is not given here. A selection follows. Potency and affinity values are given separately.
Experiment: inhibitors of VEEV TC-83 cytopathic effect, confirmation, Vero cells (AID 588727)
Conditions: VEEV TC-83 cytopathic effect inhibition, at 20 µM; hits give high values unless noted

| SMILES | inhibition |
| --- | --- |
| CC(=O)Nc1ccc(S(=O)(=O)N2CCC(NC(=O)C(Cc3cccc(F)c3)NC(C)=O)CC2)cc1 (stereo not drawn) | 0.28% (inactive) |
| C[C@]12CCC3C(CCC4=CC(O)CC[C@@]43/C=N/O)C1(O)CCC2C1=CC(=O)OC1 (stereo partly drawn) | 27.9% (inactive) |
| CC(=O)[C@@]1(O)CCC2C3CC[C@H]4C[C@@H](O)CC[C@]4(C)C3CC[C@@]21C (stereo partly drawn) | 6.31% (inactive) |
| COc1ccc(C(=O)N/N=C/C23CC[C@@H](O)CC2(O)CC[C@@H]2[C@@H]3CCC3(C)C(C4=CC(=O)OC4)CCC23O)cc1 (stereo partly drawn) | 42.5% (inactive) |
| CC(=O)O[C@@H]1CC[C@]2(C)C3CC[C@@]4(C)C(C[C@@H](O)[C@@H]4O)C3[C@@H](OC(C)=O)C[C@H]2C1 (stereo partly drawn) | 0.36% (inactive) |
| COc1cc(C(=O)N/N=C/C23CC[C@@H](O)CC2(O)CC[C@@H]2[C@@H]3CCC3(C)C(C4=CC(=O)OC4)CCC23O)ccc1O (stereo partly drawn) | 7% (inactive) |
| C[C@H]1CC[C@@H]2[C@@H](C)[C@H]3[C@H](C[C@H]4[C@@H]5CC=C6C[C@@H](O[C@@H]7O[C@H](CO)[C@H](O)[C@H](O[C@@H]8O[C@H](CO)[C@@H](O)[C@H](O)[C@H]8O)[C@H]7O[C@@H]7O[C@@H](C)[C@H](O)[C@@H](O)[C@H]7O)CC[C@]6(C)[C@H]5CC[C@]34C)N2C1 | inactive |
| CC12CC[C@H]3[C@@H](CCC4(O)C[C@H](O)CCC34/C=N/NC(=O)c3ccc(O)cc3)C1(O)CCC2C1=CC(=O)OC1 (stereo partly drawn) | 0.73% (inactive) |
| CCOc1ccc(N2CC(C(=O)Nc3cccc(C(=O)NC4CC4)c3)CC2=O)cc1 (stereo not drawn) | 1.22% (inactive) |
| Cc1ccccc1OCC(=O)Nc1ccc(N2CCOCC2)cc1N1CCOCC1 | 6.68% (inactive) |
| COc1ccc(C2(C)NC(=O)NC2=O)cc1OC (stereo not drawn) | inactive |
| COc1ccc(OC(C)c2ccc(C#N)c(=O)[nH]2)cc1 (stereo not drawn) | 1% (inactive) |
| Cc1cc(=O)[nH]c(SCn2nnc3ccccc3c2=O)n1 | 0.62% (inactive) |
| COc1ccc(S(=O)(=O)c2c(O)c3ccc(C(=O)Nc4ccccc4Cl)cc3[nH]c2=O)cc1 | 0.45% (inactive) |
| O=C1COc2ccc(C(=O)COC(=O)c3ccc(S(=O)(=O)C(F)F)cc3)cc2N1 | 3.01% (inactive) |
| COc1cc(/C=N/NC2=NS(=O)(=O)c3ccccc32)cc(OC)c1OC | 0.18% (inactive) |
| C[C@]12CC[C@H]3[C@@H](CC[C@]4(O)C[C@@H](O)CC[C@]34C=O)[C@@]1(O)CC[C@@H]2C1=CC(=O)OC1 | 24.6% (inactive) |
| CC12CC[C@H]3[C@@H](CCC4(O)C[C@H](O)CCC34/C=N/NC(=O)c3ccccc3Cl)C1(O)CCC2C1=CC(=O)OC1 (stereo partly drawn) | 2.51% (inactive) |

From PubChem BioAssay AID588727 (Southern Research Specialized Biocontainment Screening …, 2011)
